High-throughput results from PubChem.
This is a sample that favours compounds with a hit; in the whole collection about 2.3% have one here.
aSyn yeast inh = rescues yeast growth from alpha-synuclein toxicity; hit rate 0.14% among 370,000; Potency, µM (titrated, usually from 46.1 µM), inactives show top-dose growth rescue (activation), hits mostly activators; Yeast expressing alpha-synuclein, growth rescue, BacTiter-Glo, 24 h; further: % of control where 0% means no effect; nearly all actives have a fitted effect of over 65% in size
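Galactose-induced alpha-syn yeast (OD600=0.02, raffinose-pregrown) + pinned cpd, 24 hr, 30 deg C; growth by BacTiter-Glo luminescence. Growth restoration scores as activation.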
BCR signal inh = inhibitors of chronic active B-cell receptor signaling. ABC-DLBCL IkBa-CBG/CBR reporter, luminescence ratio, 4 h. Potency, µM (titrated, usually from 46.1 µM), without a hit: at the highest dose activity change, negative = inhibition, actives largely listed as inhibitors. hit rate 0.05% among 340,000; active means well fitted inhibition curve with a large enough effect in the signal ratio, with a control signal flat, not every such curve was filed as active; inconclusive means small, poorly fitted or top-dose-only effect, or effect the other way, or a change in a side signal; the % refers to the signal ratio;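 further: plate controls were basal doxycycline-induced cells for no effect and cells given 10 µM MG132 for full effect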
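Concentration-response series (up to 46 uM) were applied to TMD8 dual-reporter cells for 4 h at 37C with doxycycline. Green/red ratio, after filter-overlap correction, defined %Activity; red signal alone was normalised to basal cells and zero luminescence.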
TDP43 rescue = rescues yeast growth from TDP-43 toxicity; AID 652104; hit rate 1.8% among 410,000; Potency, µM (series often up to 46.1 µM), inactives show at the highest dose growth rescue (activation), most hits filed as activators; TDP-43 expressing yeast growth rescue, BacTiter-Glo, 24 h; further: % of control where 0% means no effect; nearly all actives have a fitted effect of over 50% in size
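Galactose-induced TDP-43 yeast, OD600=0.02, compound pinned; 24 hr, 30 deg C; BacTiter-Glo luminescence for growth. Inhibitors of TDP-43 toxicity read as activators.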
uPA generation = blocks generation of uPA at the cell surface | cell surface uPA generation assay, qHTS | Potency, µM (highest dose often 38.3 µM), for the others: at the highest dose activity change, negative = inhibition, actives largely listed as inhibitors | hit rate 0.31% among 330,000 | AID 540303; active means well fitted inhibition curve with a large enough effect; inconclusive means small, poorly fitted or top-dose-only effect; inactive means no such curve, though single readings can be large or run the other way; tested in mouse RAW 264.7 cells; further: on the % scale 0 is the no-effect control and ±100 the full control effect; nearly all actives have a fitted effect of over 55% in size
Abeta yeast res = restores growth of yeast expressing A-beta42 peptide; hit rate 0.063% among 410,000; Potency, µM (doses to about 46.1 µM), hits mostly activators; yeast expressing A-beta42, growth rescue, OD600, 48 h; response scale: 0% DMSO, 100% iron-clioquinol control; further: nearly all actives have a fitted effect of over 55% in size
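Yeast growth medium received pinned compounds, then yeast cells expressing toxic A-beta were added; plates incubated at 30 C for 48 hr. Growth read as absorbance at 600 nm, normalized to DMSO and equimolar FeCl3 plus clioquinol controls.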
FUS suppressor = FUS proteinopathy suppression in yeast; S. cerevisiae FUS-expressing, growth rescue, OD600, 24 h; AID 1347120; Potency, µM (doses to about 76.6 µM), actives largely listed as activators; hit rate 0.24% among 390,000;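 further: plate controls were DMSO vehicle for no effect and reference control for full effect; nearly all actives have a fitted effect of over 55% in size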
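Read-out: OD at 600 nm after 24hr at 30C, reporting rescue of FUS-induced yeast toxicity. Cells at OD 0.005 in galactose (2%) minimal medium; compounds tested in a dilution series; CP55940 titration from 92uM final as control.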
The depositor's hits bear a star; i = inactive; ? = inconclusive; · = not tested or not shown; ! = a repeat was not active; [ ] = remark or other dose. Unless noted, the call rests on the fitted dose curve; in most records, active means well fitted curve in the direction sought with a large enough effect; inconclusive means small, poorly fitted or top-dose-only effect, or another doubt; inactive means no such curve, though single readings can be large; an effect the other way counts as inactive or inconclusive. Potency means the concentration at half of the fitted maximal effect.

SMILES | aSyn yeast inh | BCR signal inh | TDP43 rescue | uPA generation | Abeta yeast res | FUS suppressor
COc1ccc(N(CC(=O)Nc2ccc3c(c2)OCCO3)S(=O)(=O)c2cccnc2)cc1 | 0.1% | ? | -8.3% | 7.9% | i | i
Cc1nc2ccccc2n1Cc1n[nH]c(=S)n1-c1ccc(Cl)cc1 | -8.0% | -2.1% | -7.4%[0.397 µM] | 1.4% | i | i
O=C(O)c1ccc(OS(=O)(=O)c2ccc(Cl)s2)cc1 | 4.5% | ? | 14.1µM* | -1.4% | i | i
COc1ccc(C(=O)Nc2nnc(S(=O)(=O)N(C)c3ccc(C)cc3)s2)cc1 | · | · | 7.2% | · | i | i
COc1cccc2cc(C(C)=O)oc12 | 2.2% | 0.1% | ? | -0.2% | i | i
O=[N+]([O-])c1nn(-c2ccc3c(c2)OCCO3)n(O)c1=NCc1ccccc1Cl | 11.6% | 2.6% | -3.0% | 3.5% | i | i
Cc1ccccc1C(=O)Nc1sc2c(c1C(=O)N1CCCCC1)CCC(C)C2 (stereo unspecified) | · | · | 17.8µM* | · | i | i
COc1ccccc1C(=O)NCCc1csc(-c2ccc(C(F)(F)F)cc2)n1 | · | · | 25.1µM* | · | i | ?
Cc1cc(C)c(O)c(-c2n[nH]c3c2C(c2cccc(O)c2)N(Cc2ccco2)C3=O)c1 (stereo unspecified) | -1.0% | ? | -9.1% | -1.2% | i | 31.6µM*
CC(=O)c1cccc(NC(=O)c2nc(-c3ccc(C)cc3)n3c2CCCCC3)c1 | 1.5% | · | 20µM* | · | i | ?
Cn1c(SCc2ccc(Br)cc2)nnc1-c1cccs1 | 8.9% | ? | 14.1µM* | -2.5% | i | i
Cc1nc(SC2CC(=O)N(c3ccccc3)C2=O)n[nH]1 (stereo unspecified) | -10.6% | ? | 4.47µM* | -3.2% | i | i
C[C@@H](NC(=O)c1nc[nH]c1C(=O)N[C@@H](Cc1ccccc1)C(=O)OC(C)(C)C)c1ccccc1 | 0.9% | 14.7% | -18.2% | -16.1% | i | 20µM*
O=C(/C=C/c1ccco1)NCC1(c2ccccc2)CCCC1 | 3.9% | 0.1% | 23.1% | 3.2% | i | i
Cc1nc(Nc2ccc(C(=O)O)cc2)sc1-c1ccccc1 | 1.0% | ? | -14.4% | 2.5% | i | i
COc1ccc(CSc2ncnc3sccc23)cc1F | 1.8% | ? | 12.6µM* | 0.6% | i | i
COc1ccc(Cl)cc1NC(=O)c1c(NCc2cccs2)sc2c1CCC(C)C2 (stereo unspecified) | · | -12.7% | 26.5% | · | i | i
Cc1cc2nc(C3CCN(Cc4nnnn4Cc4ccccc4)CC3)[nH]c2cc1C | 8.7% | 6.8% | -23.9% | -26.6% | i | i
Cn1c2ccccc2c2cc(C(=O)O)ccc21 | 7.6% | -15.1% | ? | 4.4% | i | i
COc1ccc2c(c1)C(=O)C(=O)N2CC1COc2ccccc2O1 (stereo unspecified) | -33.6% | -17.1% | -88.4% | ? | i | i
COc1ccc([C@H]2CC(=O)C=C(c3ccccc3)C2)cc1 | -1.1% | 5.0% | 17.8µM* | -3.8% | ? | i
CC1CCN(CCCNS(=O)(=O)c2ccc3c(c2)CCN3C(=O)C2CC2)CC1 | -1.4% | 0.9% | 13.7% | -1.4% | · | i
CC(=O)OC[C@@H]1CN(Cc2cccc(C(F)(F)F)c2)C[C@H](n2cnc3c(N4CCOCC4)ncnc32)O1 | 9.5% | · | 0.0% | · | i | ?
FC(F)(F)c1cccc(CNC(=S)Nc2ccccc2)c1 | -15.6% | 1.4% | 8.7% | -0.2% | i | i
O=S(=O)(c1cc(Cl)ccc1Cl)N1CCCCC1 | 9.6% | -6.8% | 15.8µM* | -0.3% | i | i
SMILES | aSyn yeast inh | BCR signal inh | TDP43 rescue | uPA generation | Abeta yeast res | FUS suppressor
COc1ccc(-c2nc(C(=O)NCC3CCCO3)cc3c2[nH]c2ccccc23)cc1 (stereo unspecified) | -3.8% | ? | 0.0% | ? | i | ?
CC(C)c1ccc(-n2cnn(-c3ncccc3[N+](=O)[O-])c2=O)cc1 | -3.0% | ? | 11.2µM* | · | i | i
COc1cccc(CN(C)C(=O)Cn2cc(C)c(=O)[nH]c2=O)c1 | 1.0% | · | 1.1% | -2.0% | i | i
COc1ccc(-n2nc([N+](=O)[O-])c(=NC3CCN(Cc4ccccc4)CC3)n2O)cc1 | 4.1% | 3.6% | -4.2%[0.397 µM] | -11.5% | i | i
O=C(N/N=C/c1ccc([N+](=O)[O-])cc1)c1cccs1 | -1.6% | ? | 3.6% | -27.0% | i | i
O=C(NC(=S)NCc1ccccc1)c1cccnc1 | -1.4% | ? | 3.2% | 0.9% | i | i
Cc1ccc(C)c(N2CCN(C(=O)C3CCN(C(=O)c4cc5sccc5n4C)CC3)CC2)c1 | · | · | 12.6µM* | · | i | ?
Cc1cc(SCC(=O)NC(=O)c2cccn2C)nc2ccccc12 | 0.6% | 1.2% | 20µM* | -7.0% | ? | i
Oc1c(C(c2ccccn2)N2CCC(Cc3ccccc3)CC2)cc(Cl)c2cccnc12 (stereo unspecified) | -3.5% | ? | 18.6%[9.22 µM] | -13.5% | i | 25.1µM*
COc1ccc(C(=O)c2sc(Nc3ccccc3)nc2C)cc1 | 12.0% | -16.6% | 25.1µM* | 2.5% | i | i
Nc1ccccc1C(=O)Nc1cccc2ccccc12 | -3.3% | -16.4% | 14.1µM* | 1.5% | i | i
COc1ccc(-c2noc(CN(C(=O)C(C)Oc3ccc(C)cc3)C(C)C)n2)cc1 (stereo unspecified) | · | · | 35.5µM* | · | i | i
Cc1cc(C)cc(Cn2ncc(Cl)c(Cl)c2=O)c1 | 1.4% | ? | 17.8µM* | -9.3% | i | ·
Cc1c(C(=O)N2CCN(S(=O)(=O)c3ccccc3)CC2)oc2ccccc12 | 4.4% | -2.6% | 15.8µM* | -13.0% | i | i
COc1nc(Nc2cccc(C(F)(F)F)c2)nc(OC)n1 | -9.0% | ? | 14.1µM* | 1.5% | i | i
C[C@H]1COc2cc(Br)ccc2S(=O)(=O)N1Cc1cn(Cc2ccc(F)cc2)nn1 | · | · | · | · | · | i
COc1cccc(-c2sc3ccc(OC)cc3c2C#CCC(C)O)c1 (stereo unspecified) | -1.4% | -2.9% | 25.1µM* | 0.3% | i | ?
Cc1oc2c(c1C(=O)NCc1ccccc1)CCCC2 | 10.9% | -22.1% | 11.2% | -2.8% | i | i
O=C(CSCc1ccccc1Cl)N1CCN(c2ccc(Cl)cc2)CC1 | · | 4.3% | 15.8µM* | · | i | ?
CC(NC(=O)COC(=O)C1=NN(c2ccccc2)C(=O)CC1)c1ccccc1 (stereo unspecified) | -1.2% | ? | 5.1% | -0.4% | i | i
Cc1cccc(-c2nnc(NC(=O)c3ccc(Cl)cc3)o2)c1 | 7.08µM* | 0.4% | ? | · | ? | i
Cc1nc2ccc(NS(=O)(=O)c3ccc(F)cc3F)cc2s1 | 20.1% | -2.7% | 12.6µM* | -5.3% | i | ·
